The values that follow come from PubChem BioAssay (NCATS).

Inconclusive results are not listed. Where a call stands in place of a potency, no number is given. Calls of active or inactive are those of the source. The call rests on the fitted dose curve; in most records, active means well fitted inhibition curve with a large enough effect; inconclusive means small, poorly fitted or top-dose-only effect; inactive means flat fitted curve, though single readings scatter.
Potency means the concentration at half of the fitted maximal effect.

The test system of one assay is AS120. The experiment in a line: qHTS profiling for inhibitors of Plasmodium falciparum proliferation (AID 504749). Further: nearly all actives have a fitted effect of over 60% in size. As to conditions: P. falciparum in erythrocytes, SYBR Green DNA, 72 h; series mostly up to 12.8 µM. The method in brief: (§1)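 P. falciparum-infected erythrocytes (0.3% parasitemia, 2.5% hematocrit) incubated with compound 72 h at 37 C, 5% CO2. Parasite DNA detected by SYBR Green after lysis, overnight at room temperature; normalised to 0.29 uM artemisinin and DMSO.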
In general terms: qHTS replaces the single test concentration by a dilution series.
Regarding `COc1cc(N[C@@H](C)CCCN)c2ncccc2c1`, the Potency is 0.794 µM (active).

On to `C=Cc1c(C)c2cc3nc(cc4[nH]c(cc5nc(cc1[nH]2)C(C)=C5CCC(=O)O)c(CCC(=O)OC)c4C)[C@@]1(C)C3=CC=C(C(=O)OC)[C@H]1C(=O)OC` (tested in a mixture with another compound), for which the Potency was 5.62 µM (active).

Consider `O=C(OC[C@@H](O)CO)c1ccccc1Nc1ccnc2cc(Cl)ccc12`, for which the Potency result was “inactive”.

Turning to `CO[C@]1(NC(=O)[C@H](C(=O)O)c2ccc(O)cc2)C(=O)N2C(C(=O)O)=C(CSc3nnnn3C)CO[C@H]21`, the Potency entry is “inactive”.

For `COc1ccc2c(c1)N(C[C@@H](C)CN(C)C)c1ccccc1S2`, the Potency result was “inactive”.

As to `CCC(=O)[C@@]1(C)[C@H](C)C[C@@H]2[C@@H]3CCC4=CC(=O)C=C[C@@]4(C)[C@H]3[C@H](O)C[C@]21C`, the Potency entry is “inactive”.

Take `CCC(C)(C)C(=O)O[C@@H]1C[C@H](C)C=C2C=C[C@H](C)[C@@H](CC[C@H]3C[C@@H](O)CC(=O)O3)[C@H]21`: the Potency result is “inactive”.

`COC(=O)[C@@H]1[C@@H]2C[C@H]3c4[nH]c5cc(OC)ccc5c4CCN3C[C@@H]2C[C@H](OC(=O)/C=C\c2cc(OC)c(OC)c(OC)c2)[C@H]1OC`: the Potency is 3.55 µM (active).

In the case of `CC=C(/C(=C/C)c1ccc(O)cc1)c1ccc(O)cc1`, the Potency result is “inactive”.

Turning to `CC1(C)S[C@@H]2[C@H](NC(=O)[C@@H](N)c3ccccc3)C(=O)N2[C@H]1C(=O)O[C@H]1OC(=O)c2ccccc21`, the Potency entry is “inactive”.

The test system of another assay is ATS189. The description is as above. The conditions noted are these: P. falciparum in erythrocytes, SYBR Green DNA, 72 h; series mostly up to 12.8 µM. The method in brief: as §1
Consider `COc1cc(N[C@@H](C)CCCN)c2ncccc2c1`, for which the Potency is 2.24 µM (active).

For `C=Cc1c(C)c2cc3nc(cc4[nH]c(cc5nc(cc1[nH]2)C(C)=C5CCC(=O)O)c(CCC(=O)OC)c4C)[C@@]1(C)C3=CC=C(C(=O)OC)[C@H]1C(=O)OC` (tested in a mixture with another compound), the Potency is 7.08 µM (active).

In the case of `O=C(OC[C@@H](O)CO)c1ccccc1Nc1ccnc2cc(Cl)ccc12`, the Potency entry was “inactive”.

Turning to `CO[C@]1(NC(=O)[C@H](C(=O)O)c2ccc(O)cc2)C(=O)N2C(C(=O)O)=C(CSc3nnnn3C)CO[C@H]21`, the Potency result was “inactive”.

As for `COc1ccc2c(c1)N(C[C@@H](C)CN(C)C)c1ccccc1S2`, the Potency result is “inactive”.

Turning to `CCC(=O)[C@@]1(C)[C@H](C)C[C@@H]2[C@@H]3CCC4=CC(=O)C=C[C@@]4(C)[C@H]3[C@H](O)C[C@]21C`, the Potency result is “inactive”.

`CCC(C)(C)C(=O)O[C@@H]1C[C@H](C)C=C2C=C[C@H](C)[C@@H](CC[C@H]3C[C@@H](O)CC(=O)O3)[C@H]21`: the Potency result is “inactive”.

For the compound `CC=C(/C(=C/C)c1ccc(O)cc1)c1ccc(O)cc1`, the Potency entry was “inactive”.

For the compound `CC1(C)S[C@@H]2[C@H](NC(=O)[C@@H](N)c3ccccc3)C(=O)N2[C@H]1C(=O)O[C@H]1OC(=O)c2ccccc21`, the Potency entry was “inactive”.
